# Source: the supplement of paper PMC9135407
# Where “and” joins values, the source holds several entries; their conditions need not be identical. Equal entries are not always repeated. Structures can show the parent of a compound that is named as a salt. Hit rate of the full screen: of about 5,800 compounds, about 620 (11%) showed activity. The full list was thinned out, with actives kept by preference. A number with no mark means an inactive call.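 How the source made its calls: active = score above a cut-off or among the top three wells of a plate; in these data no inactive exceeds 0.85.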
# Test system: primary human hepatic stellate cells (donor 1)
# Assay: scaled lipid accumulation score (0 = DMSO-like, 1 = nortriptyline-like); higher = stronger HSC inactivation (lipid re-accumulation), active = hit call of the paper
# Settings: 48 h
# [1] = library stock concentration: 10 mM
# [2] = library stock concentration: 3.33 mM
# [3] = library stock concentration: 80 uM
# [4] = library stock concentration: 400 uM
# [5] = library stock concentration: 2 mM
smiles,measurement,setting,value
CNCCC(Oc1ccc(C(F)(F)F)cc1)c1ccccc1.Cl (centres undefined) [Fluoxetine hydrochloride],scaled lipid accumulation score,,1.05 (active)
CNCC[C@H](Oc1ccc(C(F)(F)F)cc1)c1ccccc1 [S-(+)-Fluoxetine hydrochloride],scaled lipid accumulation score,[1],0.403
CN(CC[C@@H](Oc1ccc(C(F)(F)F)cc1)c1ccccc1)CC(=O)[O-].[Li+],scaled lipid accumulation score,[1],0.149
CNCCC(Oc1ccc(C(F)(F)F)cc1)c1ccccc1 (centres undefined) [Fluoxetine],scaled lipid accumulation score,[1],0.637
CNCCC(Oc1ccc(C(F)(F)F)cc1)c1ccccc1 (centres undefined) [Fluoxetine hydrochloride],scaled lipid accumulation score,[1],0.09
CN(CC[C@@H](Oc1ccc(-c2ccccc2)cc1)c1ccc(F)cc1)CC(=O)O [ALX 5407 hydrochloride],scaled lipid accumulation score,[1],≤ -0.006
O=C(NCc1ccncc1)C12CC3CC(C1)CC(c1ccc(Cl)cc1)(C3)C2,scaled lipid accumulation score,library stock concentration: 13.1 mM,0.27
C[C@H](N[C@@H](CCc1ccccc1)C(=O)O)C(=O)N1Cc2ccccc2C[C@H]1C(=O)O,scaled lipid accumulation score,[1],≤ 0
CN1CCN(C(=O)c2cc3cc(Cl)ccc3[nH]2)CC1,scaled lipid accumulation score,[2],0.053
same,scaled lipid accumulation score,[1],0.452
Cc1[nH]c(C=C2C(=O)Nc3ccc(S(=O)(=O)N(C)c4cccc(Cl)c4)cc32)c(C)c1C(=O)N1CCN(C)CC1,scaled lipid accumulation score,[2],1.39 (active)
same,scaled lipid accumulation score,[1],1.27 (active)
Cc1[nH]c(/C=C2\C(=O)Nc3ccc(S(=O)(=O)N(C)c4cccc(Cl)c4)cc32)c(C)c1C(=O)N1CCN(C)CC1,scaled lipid accumulation score,[3],0.129
same,scaled lipid accumulation score,[4],0.261
Cc1[nH]c(/C=C2\C(=O)Nc3ccc(S(=O)(=O)Cc4c(Cl)cccc4Cl)cc32)c(C)c1C(=O)N1CCC[C@@H]1CN1CCCC1 [listing 1 of 2 here],scaled lipid accumulation score,[3],1.15 (active)
same,scaled lipid accumulation score,[4],1.16 (active)
same,scaled lipid accumulation score,[5],1.16 (active)
Cc1[nH]c(/C=C2\C(=O)Nc3ccc(S(=O)(=O)N(C)c4cccc(Cl)c4)cc32)c(C)c1C(=O)N1CCN(C)CC1 [Met Kinase Inhibitor],scaled lipid accumulation score,[2],1.38 (active)
Cc1[nH]c(/C=C2\C(=O)Nc3ccc(S(=O)(=O)Cc4c(Cl)cccc4Cl)cc32)c(C)c1C(=O)N1CCC[C@@H]1CN1CCCC1 [listing 2 of 2 here],scaled lipid accumulation score,[2],0.429
same,scaled lipid accumulation score,[1],0.553 and 0.41 and 0.638
CN1CCCN(C(=O)c2cccc(-c3ccc(/C=C4/C(=O)Nc5ccc(Cl)cc54)o3)c2)CC1,scaled lipid accumulation score,[2],0.657
same,scaled lipid accumulation score,[1],≤ -0.001
Cc1[nH]c(/C=C2/C(=O)Nc3ccc(S(=O)(=O)N(C)c4cccc(Cl)c4)cc32)c(C)c1C(=O)N1CCN(C)CC1,scaled lipid accumulation score,[5],0.927 (active)
same,scaled lipid accumulation score,[1],1.14 (active)
"O=C1Nc2ccc(Cl)cc2/C1=C/c1cc(Cl)c(O)c(Cl)c1 [PKR Inhibitor, Negative Control]",scaled lipid accumulation score,[2],≤ 0
O=C1Nc2ccc(Cl)cc2/C1=C/c1cc(Cl)c(O)c(Cl)c1,scaled lipid accumulation score,[3],≤ -0.001
same,scaled lipid accumulation score,[4],≤ -0.001
same,scaled lipid accumulation score,[5],≤ -0.001
same,scaled lipid accumulation score,[1],≤ -0.001
